Assay results published in PubChem BioAssay (NCATS).
Results filed as inconclusive are left out. Where a call stands in place of a potency, no number is given. The source made the active and inactive calls. Unless noted, calls follow the shape of the dose curve; as a rule, active = well fitted curve in the direction sought with a large enough effect; inconclusive = small, poorly fitted or top-dose-only effect, or another doubt; inactive = no such curve, though single readings can be large; an effect the other way counts as inactive or inconclusive.

What was measured:
[1] = target: Ubiquitin carboxyl-terminal hydrolase 1 (Homo sapiens) (UniProt O94782); experiment: Inhibitors of USP1/UAF1: Pilot qHTS (AID 504865);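 also: rhodamine fluorescence freed from ubiquitin-rhodamine substrate followed over time; top concentration of the series differs between compounds; nearly all actives have a fitted effect of over 35% in size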
Chain of Ubiquitin carboxyl-terminal hydrolase 1 (Homo sapiens) (O94782 whole entry, looked up): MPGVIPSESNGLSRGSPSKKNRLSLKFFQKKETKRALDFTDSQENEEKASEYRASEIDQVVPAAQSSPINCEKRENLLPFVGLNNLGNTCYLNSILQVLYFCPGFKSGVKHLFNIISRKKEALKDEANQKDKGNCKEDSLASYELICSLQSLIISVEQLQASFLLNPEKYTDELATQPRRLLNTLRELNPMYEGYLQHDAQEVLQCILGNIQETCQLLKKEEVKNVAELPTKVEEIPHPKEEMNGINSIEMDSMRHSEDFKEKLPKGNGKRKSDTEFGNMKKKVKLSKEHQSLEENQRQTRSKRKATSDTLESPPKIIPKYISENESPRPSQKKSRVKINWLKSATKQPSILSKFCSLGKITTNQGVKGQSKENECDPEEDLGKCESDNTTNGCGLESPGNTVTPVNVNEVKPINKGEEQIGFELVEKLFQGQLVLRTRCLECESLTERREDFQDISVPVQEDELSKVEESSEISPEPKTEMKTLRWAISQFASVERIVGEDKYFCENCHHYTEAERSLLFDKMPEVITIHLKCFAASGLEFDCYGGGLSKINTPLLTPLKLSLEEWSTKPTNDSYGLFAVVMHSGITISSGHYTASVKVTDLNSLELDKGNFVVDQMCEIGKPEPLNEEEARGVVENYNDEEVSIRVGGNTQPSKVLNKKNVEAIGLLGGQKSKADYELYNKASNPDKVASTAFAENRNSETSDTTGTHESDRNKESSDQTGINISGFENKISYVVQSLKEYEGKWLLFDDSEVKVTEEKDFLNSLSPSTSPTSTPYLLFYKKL
Outline: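 1nM USP1/UAF1 + cpd, 15 min RT; start w/ Ub-Rho 150nM final; kinetic FL 480/540 nm, 6 reads q60 s. Buffer 50mM HEPES pH 7.8, 0.5mM EDTA, 1mM TCEP, 0.01% Tween-20, 0.1 mg/ml BSA.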

[2] = target: Luciferin 4-monooxygenase (Photinus pyralis) (UniProt P08659); experiment: Biochemical firefly luciferase enzyme assay for NPC (AID 624030);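 also: purified P. pyralis luciferase at 10 nM with luciferin and ATP substrate; nearly all actives have a fitted effect of over 70% in size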
Chain of Luciferin 4-monooxygenase (Photinus pyralis) (P08659 whole entry, looked up): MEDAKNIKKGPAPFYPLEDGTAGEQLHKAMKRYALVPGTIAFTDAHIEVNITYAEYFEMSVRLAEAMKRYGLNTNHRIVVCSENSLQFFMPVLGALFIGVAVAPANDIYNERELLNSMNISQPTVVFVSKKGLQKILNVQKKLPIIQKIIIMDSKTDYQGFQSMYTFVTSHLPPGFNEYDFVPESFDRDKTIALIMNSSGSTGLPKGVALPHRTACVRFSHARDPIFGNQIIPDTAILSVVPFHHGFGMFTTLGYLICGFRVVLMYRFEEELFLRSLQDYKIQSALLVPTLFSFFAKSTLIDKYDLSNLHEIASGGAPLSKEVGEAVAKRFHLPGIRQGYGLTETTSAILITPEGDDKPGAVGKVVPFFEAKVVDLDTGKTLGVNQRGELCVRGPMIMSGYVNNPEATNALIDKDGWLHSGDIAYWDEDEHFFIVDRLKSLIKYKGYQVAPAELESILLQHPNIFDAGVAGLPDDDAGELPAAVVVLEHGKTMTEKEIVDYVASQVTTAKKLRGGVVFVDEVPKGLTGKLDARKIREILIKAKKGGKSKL
Outline: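 Purified P. pyralis luciferase at 10 nM in 50 mM Tris Acetate (final), luminescence read within 5 minutes of enzyme addition to compounds. Activity normalised to PTC124 versus DMSO; concentration-response curves classed by r2, magnitude and activity.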

[3] = S16 Schwann cell PMP22 intronic element beta-lactamase assay (AID 624044; calls by dose curve; also: nearly all actives have a fitted effect of over 15% in size)
Outline: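 Rat S16 Schwann cells with beta-Lac driven by a PMP22 intronic element, compound-treated 24 h at 37 °C. LiveBLAzer FRET B/G read: 460 nm normalized to potassium clavulanate vs DMSO; 535 nm FRET as viability; concentration-effect curves classified.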

[4] = system: 7G8; experiment: qHTS profiling for inhibitors of Plasmodium falciparum proliferation (AID 504749); also: nearly all actives have a fitted effect of over 60% in size; also: potency is read from the fitted curve at half-maximal effect; details: P. falciparum in erythrocytes, SYBR Green DNA, 72 h; series mostly up to 28.7 µM
Outline: (§1)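 P. falciparum-infected erythrocytes (0.3% parasitemia, 2.5% hematocrit) incubated with compound 72 h at 37 C, 5% CO2. Parasite DNA detected by SYBR Green after lysis, overnight at room temperature; normalised to 0.29 uM artemisinin and DMSO.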

[5] = system: CP203; experiment: as above; details: P. falciparum in erythrocytes, SYBR Green DNA, 72 h; series mostly up to 28.7 µM
Outline: as §1

[6] = system: CP266; experiment: as above; details: P. falciparum in erythrocytes, SYBR Green DNA, 72 h; series mostly up to 28.7 µM
Outline: as §1

[7] = system: CP268; experiment: as above; details: P. falciparum in erythrocytes, SYBR Green DNA, 72 h; series mostly up to 28.7 µM
Outline: as §1

[8] = system: CP305; experiment: as above; details: P. falciparum in erythrocytes, SYBR Green DNA, 72 h; series mostly up to 28.7 µM
Outline: as §1

[9] = system: CP315; experiment: as above; details: P. falciparum in erythrocytes, SYBR Green DNA, 72 h; series mostly up to 28.7 µM
Outline: as §1

[10] = system: DIV17; experiment: as above; details: P. falciparum in erythrocytes, SYBR Green DNA, 72 h; series mostly up to 28.7 µM
Outline: as §1

[11] = system: Dd2; experiment: as above; details: P. falciparum in erythrocytes, SYBR Green DNA, 72 h; series mostly up to 28.7 µM
Outline: as §1

[12] = system: ECU; experiment: as above; details: P. falciparum in erythrocytes, SYBR Green DNA, 72 h; series mostly up to 28.7 µM
Outline: as §1

[13] = system: ICS; experiment: as above; details: P. falciparum in erythrocytes, SYBR Green DNA, 72 h; series mostly up to 28.7 µM
Outline: as §1

[14] = system: P93_24; experiment: as above; details: P. falciparum in erythrocytes, SYBR Green DNA, 72 h; series mostly up to 28.7 µM
Outline: as §1

[15] = system: PC15; experiment: as above; details: P. falciparum in erythrocytes, SYBR Green DNA, 72 h; series mostly up to 28.7 µM
Outline: as §1

[16] = system: PC26; experiment: as above; details: P. falciparum in erythrocytes, SYBR Green DNA, 72 h; series mostly up to 28.7 µM
Outline: as §1

[17] = system: TAB109; experiment: as above; details: P. falciparum in erythrocytes, SYBR Green DNA, 72 h; series mostly up to 28.7 µM
Outline: as §1

[18] = system: TAB165; experiment: as above; details: P. falciparum in erythrocytes, SYBR Green DNA, 72 h; series mostly up to 28.7 µM
Outline: as §1

[19] = Confirmation and Secondary Assay for Modulators of Hemoglobin Beta Chain Splicing at IVS2 654 locus (AID 910);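 also: HeLa cells stably carrying EGFP split by mutant beta-globin IVS2-654 intron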
Outline: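 HeLa cells stably expressing EGFP interrupted by β-globin IVS2-654 intron, seeded overnight in Opti-MEM/2% FCS, then treated 2 days at 37 °C. Restored splicing read as total peak GFP intensity per well by laser scanning cytometry (488 nm excitation, 500–520 nm emission); 500 nM antisense PNA as control.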

[20] = Confirmation and Secondary Assay for Modulators of Hemoglobin Beta Chain Splicing at IVS2 705 locus (AID 930);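 also: HeLa cells stably expressing the EGFP-705 splicing reporter; GFP fluorescence per well restored by corrected splicing of the IVS2-705 intron in EGFP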
Outline: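 Assay measures total GFP intensity per well in HeLa EGFP-705 cells after 2 days with compound; mis-splicing normally truncates EGFP, so fluorescence indicates corrected splicing.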

C[N+]1(C)[C@@H]2CC(OC(=O)[C@@H](CO)c3ccccc3)C[C@@H]1[C@H]1O[C@H]12 (stereo not given in full)
Potency [1]: inactive | outcome [2]: inactive | outcome [3]: inactive | Potency [4]: inactive | Potency [5]: inactive | Potency [6]: inactive | Potency [7]: inactive | Potency [8]: inactive | Potency [9]: inactive | Potency [10]: inactive | Potency [11]: inactive | Potency [12]: inactive | Potency [13]: inactive | Potency [14]: inactive | Potency [15]: inactive | Potency [16]: inactive | Potency [17]: inactive | Potency [18]: inactive

N=c1ccn2c(n1)O[C@@H]1[C@@H](O)[C@H](CO)O[C@H]12
outcome [19]: inactive | outcome [20]: inactive

CC(=O)N1CCN(c2ccc(OC[C@@H]3CO[C@@](Cn4ccnc4)(c4ccc(Cl)cc4Cl)O3)cc2)CC1
outcome [2]: inactive | outcome [3]: inactive | Potency [4]: 11.2 µM (active) | Potency [11]: inactive

C(=C/c1ccccc1)/CN1CCN(C(c2ccccc2)c2ccccc2)CC1
Potency [1]: inactive | outcome [2]: inactive | outcome [3]: inactive | Potency [5]: inactive | Potency [6]: inactive | Potency [7]: inactive | Potency [8]: inactive | Potency [9]: inactive | Potency [10]: inactive | Potency [12]: inactive | Potency [13]: 7.94 µM (active) | Potency [14]: inactive | Potency [15]: inactive | Potency [16]: inactive | Potency [17]: inactive | Potency [18]: inactive

Cc1nnc(SCC2=C(C(=O)O)N3C(=O)[C@@H](NC(=O)Cn4cnnn4)[C@@H]3SC2)s1
Potency [1]: inactive

Cc1cnc(CNc2nc(-c3cccnc3)nc3ccccc23)cn1
outcome [19]: inactive | outcome [20]: inactive

Nc1nc(Cl)nc2c1ncn2[C@@H]1O[C@@H](CO)[C@@H](O)[C@H]1O
outcome [19]: inactive | outcome [20]: inactive
